# Source: PubChem (National Center for Advancing Translational Sciences (NCATS))
# Rows were chosen to be rich in hits. Some 2.4% of all compounds tested hit in one or more screens of this group.
# D2 PAM-1: HTS Assay for Positive Allosteric Modulators of the Human D2 Dopamine Receptor: Primary Screen for Potentiators | D(2) dopamine receptor (Homo sapiens), P14416 | HEK293 T-REx D2, calcium flux, EC20 dopamine potentiation | potentiation, % at 10 µM | actives 0.34% (n = 340,000) | AID 485347, 2010;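 active = potentiation over 3 SD above the plate norm, cut at about 30% in these data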; also: 0% is about no effect
# Target sequence (P14416 whole entry, looked up): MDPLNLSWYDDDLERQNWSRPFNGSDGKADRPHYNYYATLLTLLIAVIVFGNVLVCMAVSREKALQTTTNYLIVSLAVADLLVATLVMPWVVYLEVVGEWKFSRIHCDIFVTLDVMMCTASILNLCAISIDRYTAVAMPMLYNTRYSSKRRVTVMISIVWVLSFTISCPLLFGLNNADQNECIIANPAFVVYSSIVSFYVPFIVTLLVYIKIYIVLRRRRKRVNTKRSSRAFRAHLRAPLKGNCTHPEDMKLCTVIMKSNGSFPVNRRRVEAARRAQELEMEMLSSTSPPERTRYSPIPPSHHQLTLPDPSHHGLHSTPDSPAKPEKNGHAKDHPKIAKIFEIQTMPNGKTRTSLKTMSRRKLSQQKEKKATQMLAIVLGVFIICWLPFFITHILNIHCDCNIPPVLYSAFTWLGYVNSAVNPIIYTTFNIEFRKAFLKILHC
#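 Primary screen. Calcium kinetics in induced HEK293 T-REx D2 cells: compound pre-addition 180 s, EC20 dopamine, 180 s more.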
# D2 PAM-2: Beta-Arrestin HTS for Positive Allosteric Modulators of the Human D2 Dopamine Receptor: Potentiators | D(2) dopamine receptor (Homo sapiens), P14416 | DiscoveRx D2 beta-arrestin cells, luminescence, 90 min; 100% = 57 uM dopamine signal | potentiation, % (no concentration beside the values) | actives 0.23% (n = 360,000) | AID 624464, 2012; in the data active = potentiation above about 50%
#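 PathHunter D2 cells, attached overnight at 37 deg C, received compound in DMSO plus dopamine at EC20 (50 nM final) for 90 min at 37 deg C. Beta-arrestin recruitment was read as luminescence after 1 h with detection reagent at ambient temperature.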
# D2 ag-1: Beta-Arrestin HTS for Positive Allosteric Modulators of the Human D2 Dopamine Receptor: Agonists | D(2) dopamine receptor (Homo sapiens), P14416 | actives 0.084% (n = 360,000) | DiscoveRx PathHunter D2 beta-arrestin, luminescence, 90 min; 100% = 57 uM dopamine signal | activation, % (no concentration beside the values); in the data active = activation above about 40%
#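 Agonist mode: compounds alone added to overnight-plated D2 PathHunter cells for 90 min at 37 C, with 57 uM final dopamine (EC100) defining full response. Beta-arrestin recruitment detected by chemiluminescent reagent, read after 1 h at ambient temperature.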
# D2 ag-2: HTS Assay for Allosteric Agonists of the Human D2 Dopamine Receptor: Primary Screen for Agonists; D(2) dopamine receptor (Homo sapiens), P14416; actives 0.53% (n = 340,000); HEK293 T-REx D2 cells, calcium flux agonist mode; AID 485358, 2010; activation, % at 2 µM;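 active = activation over 3 SD above normal in the single-dose calcium agonist read, cut at about 30% in these data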; also: 0% is about no effect
#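 Agonism is scored from calcium flux in a force-coupled, inducible HEK293 cell line expressing D2, read kinetically for 180 s after compound addition against dopamine controls.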
# D2 antagonist: HTS Assay for Allosteric Antagonists of the Human D2 Dopamine Receptor: Primary Screen for Antagonists | D(2) dopamine receptor (Homo sapiens), P14416 | HEK293 TREx D2 cells, calcium flux, dopamine EC80 | inhibition, % at 10 µM | actives 2% (n = 340,000) | AID 485344, 2010; in the data active = inhibition above about 30%; inactive = below that, where a call was filed; also: 0% is about no effect
#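 Antagonism is scored as inhibition of an EC80 dopamine-evoked calcium signal in a force-coupled, tetracycline-inducible HEK293 T-REx D2 line, with compound present 180 s before agonist.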
# Starred values were filed as active, the others as inactive; · = not tested or not shown; ! = not active in a repeat.
SMILES,D2 PAM-1,D2 PAM-2,D2 ag-1,D2 ag-2,D2 antagonist
CN(C)S(=O)(=O)c1ccc(Cl)c(NC(=O)C2CCN(S(=O)(=O)c3cccs3)CC2)c1,-19.1,-5.2,-1.5,0.2,31.1*
Cc1ccccc1CC(=O)N1CCC(CCC(=O)NC2CC2)CC1,·,0.7,-2.1,·,·
Cc1ccccc1OCCC(=O)OCC(=O)NCCc1ccccc1,-6.1,10.5,-1.1,-0.2,-26.8
CCOc1ccc(Cc2onc3c2C(=O)CCC3)cc1OCC,-6.6,-3.1,-2.9,4.0,4.0
Cc1ccc(NC(=O)C2CCC(N3C(=O)C4CCCCC4C3=O)CC2)cc1 (stereo not given),-11.4,-6.3,-3.7,0.5,42.8*
CC(=O)NNC(=O)CN1C(=O)/C(=C/c2ccccc2)SC1=S,0.0,0.2,7.1,-4.2,73.7*
CN(C)S(=O)(=O)c1cc(NC(=O)CN2CCN(c3ccc(O)cc3)CC2)ccc1Cl,-18.1,-15.8,11.3,13.1,0.7
COc1ccc(N2CCN(c3nc(Nc4ccc(F)cc4)nc(OC)n3)CC2)cc1,33.2*,·,·,-0.7,-22.5
Cc1ccc2oc(=O)cc(CN3CCN(C/C=C/c4ccccc4)CC3)c2c1,-18.2,-21.5,-3.1,-0.7,58.4*
CC(C)(C)Cn1c(=O)[nH]c(=O)c2cc([N+](=O)[O-])cnc21,-0.8,-6.2,-1.5,-1.2,35.4*
CN(C)CCC=C1c2ccccc2CCc2ccccc21,-29.4,-36.0,-4.0,-0.4,63.6*
Cc1cccn2c(=O)cc(COc3cccc(NC(=O)COc4ccccc4)c3)nc12,-6.2,·,·,-2.2,·
CC(Sc1nc(-c2ccccc2)cc(C(F)(F)F)n1)C(=O)O (stereo not given),17.7,-5.2,-2.5,-0.6,3.9
O=C(NC1CCCC1)C(c1ccccc1)N(C(=O)c1csnn1)c1ccccc1F (stereo not given),-7.7,-6.3,-2.8,·,·
Cc1ccc(/C=N/N2CCN(c3ccccn3)CC2)cc1,12.6,-8.5,-0.9,1.5,-15.4
CC1CCCN(C2=C(Cl)C(=O)N(c3cccc(Cl)c3)C2=O)C1 (stereo not given),1.2,-4.8,-3.4,0.5,44.1*
CCNc1nc(OC)nc(N2CCC(Cc3ccccc3)CC2)n1,-10.5,6.0,-1.7,-0.1,6.2
COc1ccc(-c2nc3ccccc3o2)cc1NC(=O)c1cc(Br)ccc1OC,-0.5,·,·,-1.0,·
CC(C)NC(=O)COc1coc(CN2CCN(Cc3ccccc3)CC2)cc1=O,1.1,-2.0,0.8,1.6,-4.4
[N-]=C=C1C(=S)NC(=O)[C@H]([n+]2ccccc2)[C@H]1c1ccc(Cl)cc1,6.0,-4.7,5.1,0.8,-9.1
COc1ccc(CN2Cc3cccc4c3[C@@H](CC2=O)[C@H](O)[C@H](O)C4)cc1,-3.9,0.1,-1.3,-0.5,-17.9
Cc1ccc(SCCNC(=O)CN(c2cccc(C)c2C)S(C)(=O)=O)cc1,6.2,·,·,·,·
O=C(Nc1ccnn1C1CCN(Cc2ccccc2OCCO)CC1)c1cccc(F)c1,-13.0,-32.7,-0.2,0.7,40.5*
COc1ccc(CCN(C)C(=O)CNC(=O)Cc2cccc3ccccc23)cc1OC,-0.2,-1.6,-2.5,0.6,0.5
CN(Cc1cccc(C(F)(F)F)c1)C(=O)C1CCC(=O)N(CC2CCCCC2)C1 (stereo not given),-0.6,-9.9,-2.2,-1.1,30.9*
